# Experimental data reported in PubChem BioAssay AID652231 (Johns Hopkins Ion Channel Center, 2013).
# Among all 2,300 compounds or so, about 55 (2%) were called active.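 How the source made its calls: active means duplicate-averaged calcium signal over 20% of the ionomycin maximum, relative to buffer baseline; inactive means the rest.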 Only a selection was taken, and actives are over-represented in it overall.
# Assay: compound-evoked intracellular calcium rise – cell-based, counter-screen for TMEM16A inhibitor project, confirmation (AID 652231);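 on calcium response (% of ionomycin): each well's signal is peak minus trough fluorescence divided by its pre-addition baseline; 0% = buffer wells and 100% = ionomycin wells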
# Conditions: TMEM16A/YFP HEK293, Fluo4 calcium mobilization, at 10 µM; stronger effect = higher value
row,Structure (SMILES),calcium response (% of ionomycin)
1,Cn1c(CCN2CCCCCC2)nc2cc(NC(=O)Nc3ccccc3)ccc21,inactive
2,CSc1cccc(NC(=S)N(C(C)C)C(C)c2ccccn2)c1 (stereo not drawn),inactive
3,Cc1cc(C)cc(NS(=O)(=O)c2ccc(Oc3ncc(C(F)(F)F)cc3Cl)cc2)c1,inactive
4,Cc1ccc(C(=O)O)cc1-c1ccc(/C=C2\SC(=O)N(CC(=O)Nc3ccc4c(c3)OCO4)C2=O)o1,inactive
5,O=S1(=O)CCN(Cc2ccccc2Cl)CC1,inactive
6,S=C(NCc1ccc(Cl)cc1)NC12CC3CC(CC(C3)C1)C2,inactive
7,Cc1ccc2c(c1)N(CC(=O)N1CCCc3ccccc31)C(=O)C(C)O2 (stereo not drawn),inactive
8,Cc1nc2ccccc2cc1OCc1ccc(F)cc1,inactive
9,CCC(=O)Nc1ccc2nc(C)n(Cc3ccccc3Cl)c(=O)c2c1,inactive
10,COC(=O)c1ccc(COC(=O)c2c(C)nn(Cc3ccccc3Cl)c2Cl)o1,inactive
11,O=C(NC(=S)Nc1ccccc1C(=O)O)c1ccc(-c2ccc(Br)cc2)o1,29% (active)
12,COc1ccc2[nH]cc(/C=C(/C#N)S(=O)(=O)c3ccccc3)c2c1,inactive
13,C=CCSc1nsc(NC(=O)Nc2cccc(C(C)=O)c2)n1,inactive
14,Cc1ccc(N)cc1-n1c(C)ccc1C,inactive
15,Cc1cccc(N=Nc2c(O)[nH]c3ccc(F)cc23)c1,inactive
16,COc1ccc(CCC(=O)c2ccc(OC)cc2)cc1,inactive
17,O=C1NC(=O)C2C1C(c1ccc([N+](=O)[O-])cc1)=NN2Cc1ccccc1 (stereo not drawn),inactive
18,O=C(CNCCC1=CCCCC1)Nc1ccccc1N1CCCCCC1,inactive
19,Cc1ccc(-c2csc(-c3c[nH]c4ccccc34)n2)cc1,inactive
20,COc1ccc(OCC(=O)NCCc2ccc(S(N)(=O)=O)cc2)cc1,inactive
21,CC(C)CNC(=S)NNC(=O)c1nn(C)cc1Cl,inactive
22,O=C(Nc1ccccc1)c1ccccc1NC(=O)C(F)(F)F,inactive
23,CC(C)(C)C(=O)/C(C#N)=C/c1ccc(O)cc1,inactive

row,Structure (SMILES),calcium response (% of ionomycin)
1,Cc1ccc(C)c(N2CCN(S(=O)(=O)c3ccc4c(c3)oc(=O)n4C)CC2)c1,inactive
2,CCN(CC)S(=O)(=O)c1ccc(N(C)Cc2ccc(C(F)(F)F)cc2)nc1,inactive
3,Fc1ccc2[nH]c3c(N4CCSCC4)ncnc3c2c1,inactive
4,Cc1ccc(-c2noc(CSc3nnnn3-c3ccccc3)n2)cc1,inactive
5,CCOC(=O)c1cccc(NC(=O)CCn2nnc3ccccc32)c1,inactive
6,COC(=O)c1ccc(NC(=O)c2ccccc2NS(=O)(=O)c2ccccc2)cc1,inactive
7,O=C(COC(=O)CCc1c[nH]c(=O)[nH]1)Nc1ccccc1Cl,inactive
8,Cc1nc(SCC(=O)N2CCc3ccccc3C2)c2c(C)c(C)sc2n1,inactive
9,COc1ccc(-c2nc(CCNC(=O)c3ccc(Br)o3)cs2)cc1,inactive
10,COc1ccc(NC(=O)C2=CC(c3ccc(OC)c(OC)c3)=NS(=O)(=O)N2C)cc1,inactive
11,O=C(O)c1ccc(NC(=O)C2CCCCC2)cc1,inactive
12,CCCOc1ccc(Cc2c(Cl)nc(SC)nc2NC)cc1,inactive
13,Cc1ccc(F)cc1NC(=O)Cc1nn(C)c(=O)c2ccccc12,inactive
14,Cc1ccc2c(c1)N(S(=O)(=O)c1cc(-c3cc(C)no3)ccc1C)CCO2,inactive
15,N#Cc1nc(N)nc(N(c2ccccc2)c2ccccc2)n1,inactive
16,CCOC(=O)C1=C(CN2CCc3ccccc32)NC(=O)NC1c1cccc([N+](=O)[O-])c1 (stereo not drawn),inactive
17,O=C(COc1ccccc1)NCc1ccc2c(c1)OCO2,inactive
18,CC1=NN(c2cccc(Cl)c2)C(=O)C12CC(C)=C(C)CS2 (stereo not drawn),inactive
19,Cc1ccc(N2C(=O)S/C(=C/c3cn(C)c4ccccc34)C2=O)cc1,inactive
20,N#Cc1nc(COc2ccc(-c3ccccc3)cc2)oc1NCc1cccnc1,inactive
21,S=C(NCC1CCCO1)N1CCN(c2ccc(Cl)c(Cl)c2)CC1 (stereo not drawn),inactive
22,Cc1ccccc1-n1nnnc1SCCCC(=O)c1ccc(F)cc1,inactive
23,COc1ccc(CNc2nnnn2C)cc1,inactive

row,Structure (SMILES),calcium response (% of ionomycin)
1,O=C(Nc1nc(-c2ccc3c(c2)OCO3)cs1)c1ccncc1,inactive
2,CCOC(=O)N1CC=C2C(C#N)=C(N)C(C#N)(C#N)[C@H](c3cccs3)[C@H]2C1,inactive
3,Cc1[nH]n(-c2cccc(Cl)c2)c(=O)c1-c1ccc(Cl)cc1,inactive
4,O=C(N/N=C/c1cc(Cl)cc([N+](=O)[O-])c1O)C(O)(c1ccccc1)c1ccccc1,inactive
5,Cc1noc(C)c1COC(=O)c1cc2ccccc2cc1O,inactive
6,CC1CCN(C(=O)c2ccc(CSc3ccc(Cl)cc3)cc2)CC1,inactive
7,CCOC(=O)N1CCN(C(=O)c2ccc3c(c2)N(Cc2ccc(C)cc2)CCS3)CC1,inactive
8,COc1ccc(-n2c(C)cc(C(=O)CSc3nnc(-c4cccs4)o3)c2C)cc1,inactive
9,Cc1ccc(-n2[nH]c(C)c(/C=N/N3C(=O)c4cccc5cccc(c45)C3=O)c2=O)cc1,43.5% (active)
10,Cc1cc(C=O)c(C)n1-c1ccc(NC2CCCCC2)c([N+](=O)[O-])c1,inactive
11,Cc1nc2c(C(=O)NCc3ccc4c(c3)OCO4)c[nH]n2c(=O)c1Cc1ccccc1F,inactive
12,Fc1ccc(CSc2nnc(-c3cc4c(s3)-c3ccccc3CC4)o2)cc1,inactive
13,Cc1ccc(C)c(N2CCN(C(=O)CCCCn3c(=O)[nH]c4ccccc4c3=O)CC2)c1,inactive
14,CSc1nsc(NC(=O)Nc2ccccc2)n1,inactive
15,CCCCNC(=O)CSc1nc2n[nH]c(C)c2c(=N)n1-c1cccc(Cl)c1C,inactive
16,O=C(CN1CCN(C(=S)NC2CCCC2)CC1)Nc1ccc(Oc2ccccc2)cc1,inactive
17,C=CCn1c(SCC(=O)Nc2nc3ccccc3s2)nnc1-c1ccccc1O,inactive
18,Cn1c(=O)n(C)c2cc(S(=O)(=O)N3CCCc4ccccc43)ccc21,inactive
19,CSc1nnc2c(n1)OC(c1ccsc1)N(C(C)=O)c1ccccc1-2 (stereo not drawn),inactive
20,CCOC(=O)C(Sc1ncc(C#N)c(N)n1)C(C)C (stereo not drawn),inactive
21,O=C(Nc1cccc(S(=O)(=O)Nc2ccc(Cl)cc2)c1)c1ccc2c(c1)OCCO2,inactive
22,COc1ccc(C(=O)NC2CCCc3c2cnn3-c2cccc(C)c2C)c(OC)n1 (stereo not drawn),inactive
